Source: PubChem (National Center for Advancing Translational Sciences (NCATS))
TDP1 block = qHTS Assay for Inhibitors of Tyrosyl-DNA Phosphodiesterase (TDP1); AID 485290, 2010; hit rate 0.28% among 350,000; recombinant TDP1, AlphaScreen DNA substrate cleavage; Potency, µM (series often up to 130 µM), inactives show at the highest dose activity change, negative = inhibition, hits mostly inhibitors; note: potency is the fitted concentration of half-maximal effect; nearly all actives have a fitted effect of over 40% in size
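Recombinant human Tdp1 (E. coli-expressed, 1 nM final) preincubated with compounds 15 min at room temperature, then 5'-biotin/3'-phosphotyrosine-FITC DNA substrate (15 nM final) added for 5 min. AlphaScreen beads (10 ug/ml final) added 10 min; cleavage lowers signal.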
IL1B secr inh = qHTS for Inhibitors of Inflammasome Signaling: IL-1-beta AlphaLISA Primary Screen | THP-1 LPS/ATP IL-1B secretion, AlphaLISA, 16 h; active compounds read low | activity change, % at 57.5 µM | hit rate 4.7% among 360,000; in the data active = activity change below about -50%; inconclusive = mostly about -30% to -49%
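THP-1 cells pretreated 1 hr with compounds (up to 57.5 uM final), then stimulated with LPS (250 ng/mL final) plus ATP (1.25 mM final); secreted IL-1B measured by AlphaLISA after 16 hr, decreased signal indicating inhibition.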
Six1-Eya2 blk = qHTS Assay for Inhibitors of the Six1/Eya2 Interaction; AlphaScreen GST-Six1/His-Eya2 binding, biochemical; active compounds read low; activity change, % (no concentration beside the values); hit rate 0.56% among 360,000; AID 651725, 2012; in the data active = activity change below about -65%; inconclusive = mostly about -30% to -63%
Target sequence (O00167 whole entry, looked up): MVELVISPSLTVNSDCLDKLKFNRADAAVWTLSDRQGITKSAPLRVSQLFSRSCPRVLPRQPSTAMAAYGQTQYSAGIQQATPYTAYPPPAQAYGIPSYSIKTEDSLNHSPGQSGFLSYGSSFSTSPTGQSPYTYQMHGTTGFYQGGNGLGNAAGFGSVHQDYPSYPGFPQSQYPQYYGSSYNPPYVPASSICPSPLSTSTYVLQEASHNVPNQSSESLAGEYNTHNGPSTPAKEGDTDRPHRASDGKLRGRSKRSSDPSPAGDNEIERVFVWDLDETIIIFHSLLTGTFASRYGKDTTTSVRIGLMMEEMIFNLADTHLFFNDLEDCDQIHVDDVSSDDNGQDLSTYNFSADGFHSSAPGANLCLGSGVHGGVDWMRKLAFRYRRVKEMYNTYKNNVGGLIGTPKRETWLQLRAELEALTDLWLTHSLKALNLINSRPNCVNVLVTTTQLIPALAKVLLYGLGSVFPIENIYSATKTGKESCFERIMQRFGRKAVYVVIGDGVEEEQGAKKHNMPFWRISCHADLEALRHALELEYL
Target sequence (Q15475 whole entry, looked up): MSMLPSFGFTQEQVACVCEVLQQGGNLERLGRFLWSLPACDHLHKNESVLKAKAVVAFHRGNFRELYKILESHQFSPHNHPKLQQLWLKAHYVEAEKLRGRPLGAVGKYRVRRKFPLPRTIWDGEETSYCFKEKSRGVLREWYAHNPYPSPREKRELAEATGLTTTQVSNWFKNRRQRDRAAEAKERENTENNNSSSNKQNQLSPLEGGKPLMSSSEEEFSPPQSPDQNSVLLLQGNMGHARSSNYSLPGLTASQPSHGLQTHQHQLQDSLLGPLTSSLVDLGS
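Six1/Eya2 binding was read as AlphaScreen signal after compounds were pinned into GST-Six1 plus His-tagged Eya2 (5X stock 250/500 nM) in pH 8.0 Tris/NaCl/TCEP buffer, beads added, then incubated 1 h, 37 C, dark.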
CtBP-E1A inh = qHTS Assay for Inhibitors of the CtBP/E1A Interaction; AID 651724, 2012; activity change, % (no concentration beside the values); AlphaScreen GST-E1A/His-CtBP binding, 1536-well; active compounds read low; CtBP / adenovirus E1A interaction (AlphaScreen); hit rate 0.49% among 340,000; in the data active = activity change below about -65%; inconclusive = mostly about -30% to -63%
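In 5 uL wells, 23 nL compound meets equimolar GST-E1A and His-CtBP (5X stock 125 nM each) for 2 h, 37 °C. Beads (5X, 50 ug/mL) then 1 h, 37 °C, dark.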
DT40 TDP1 no CPT = qHTS for Inhibitors of human tyrosyl-DNA phosphodiesterase 1 (TDP1): qHTS in cells in absence of CPT. Potency, µM (titrated, usually from 46.2 µM), for the others: top-dose activity change, negative = growth inhibition, hits mostly inhibitors. hit rate 15% among 420,000. AID 686978, 2013. DT40 Tdp1-/- hTDP1 cells, no CPT, ATP luminescence, 48 h; note: potency is the fitted concentration of half-maximal effect; nearly all actives have a fitted effect of over 55% in size
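Seeded 400 DT40-hTDP1 cells/well (vehicle DMSO, no 20 nM CPT); pinned compounds; ≥48 hr at 37 °C; CellTiter-Glo luminescence as viability measure.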
TDP1 cell CPT = qHTS for Inhibitors of human tyrosyl-DNA phosphodiesterase 1 (TDP1): qHTS in cells in presence of CPT | AID 686979, 2013 | hit rate 12% among 420,000 | Potency, µM (highest dose often 46.2 µM), for inactives: at the top dose activity change, negative = growth inhibition, hits mostly inhibitors | chicken DT40 Tdp1-/-;hTDP1 cells + 20 nM CPT, ATP luminescence, 48 h; note: potency is the fitted concentration of half-maximal effect; nearly all actives have a fitted effect of over 55% in size
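Chicken DT40 Tdp1-/- cells complemented with human TDP1, 400 cells/well, exposed to compounds plus 20 nM camptothecin for at least 48 h at 37 C; viability read as ATP content by CellTiter-Glo luminescence.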
Active calls of the source: *; u = inconclusive; x = no result given. This is a sample that favours compounds with a hit; in the whole collection about 18% have one here. Unless noted, calls come from the whole dose curve; as a rule, active = well fitted curve in the direction sought with a large enough effect; inconclusive = small, poorly fitted or top-dose-only effect, or another doubt; inactive = no such curve, though single readings can be large; an effect the other way counts as inactive or inconclusive. % is set by controls: 0 for no effect and ±100 for the full control effect.

SMILES	TDP1 block	IL1B secr inh	Six1-Eya2 blk	CtBP-E1A inh	DT40 TDP1 no CPT	TDP1 cell CPT
C=CCN(c1ccccc1)S(=O)(=O)c1cccc(C(=O)NNC(=O)c2ccncc2)c1	0%	-15	-6	1	u	-12%
N#CC1=C(N)OC2=C(C(=O)CCC2)C1c1ccccc1 (configuration not stated)	4%	-9	7	-1	0%	-10%
Cc1ccccc1C(=O)Nc1nc2c(s1)CC(C(C)(C)C)CC2 (configuration not stated)	3%	x	x	x	12µM*	16µM*
CN(C)S(=O)(=O)c1cccc(NC(=O)CC23CC4CC(CC(C4)C2)C3)c1	3%	3	5	10	21µM*	23µM*
Cc1ccc(C)c(OCC(=O)N(Cc2nnc(-c3ccccc3Cl)o2)C2CC2)c1	x	-5	0	-2	u	u
COc1ccc(S(=O)(=O)CCC(=O)N2CCN(c3cccc(Cl)c3)CC2)cc1	2%	-26	-4	0	10µM*	18µM*
CCN(CC(=O)NCC(=O)Nc1ccc(Br)cc1C)Cc1ccccc1	x	-63*	-4	4	u	-19%
O=C(c1cnc2ccc(Cl)cc2c1Cl)N1CCOCC1	-7%	6	2	13	-19%	-11%
N#Cc1ccc2sn(-c3ccccc3)c(=O)c2c1	x	19	-16	1	4.6µM*	3.7µM*
C=CCn1c(-c2ccccc2)c[nH]c1=S	4%	-1	-13	-15	u	26µM*
CCN1CCN(c2nc3ccccc3n3cnnc23)CC1	x	-20	0	x	-22%	-7%
O=C(Nc1cccc([N+](=O)[O-])c1)C12CC3CC(C1)CC(n1cnc([N+](=O)[O-])n1)(C3)C2	3%	-21	-5	-3	u	26µM*
O=C(c1ccc2c(c1)N(Cc1ccccc1F)C(=O)c1ccccc1S2(=O)=O)N1CCC(Cc2ccccc2)CC1	-6%	x	x	x	21µM*	16µM*
CC1CCC(NC(=O)Cn2c3c(c(-c4ccccc4Cl)cc2=O)CCC3)CC1 (configuration not stated)	5%	-16	-1	-12	13µM*	16µM*
CCn1c2ccccc2c2nnc(SCCN3CCOCC3)nc21	x	12	5	x	u	-20%
COc1cc(NC(=O)c2c3c(nc4ccccc24)C(=O)N(C2CCCCC2)C3)cc(OC)c1	8%	x	x	x	-15%	-21%
CC1(C)Cc2c(sc3nc(-c4cc5ccccc5o4)n(N)c(=O)c23)CO1	2%	-4	7	14	21µM*	u
O=C(CN1CCN(C/C=C/c2ccccc2)CC1)Nc1cc([N+](=O)[O-])ccc1Cl	2%	6	-25	-27	26µM*	u
COc1ccccc1C(=O)NCC(=O)OCC(=O)c1cccc2ccccc12	1%	38	6	-1	u	u
Cc1cc(NC(=O)CN2CCN(C/C=C/c3ccccc3)CC2)c([N+](=O)[O-])cc1C	2%	1	-4	-7	u	u
CCCCn1c(=NC(=O)c2ccco2)c(C(=O)OCC)cc2c(=O)n3ccccc3nc21	9%	-5	-10	-6	23µM*	u
